Assay results from PubChem BioAssay AID1159580 (chemical genetic matrix, 2015).
Where “and” joins values, the source holds several entries; their conditions need not be identical. Equal entries are not always repeated. In all, about 5,500 compounds went through this assay and about 2,000 (36%) were called active. Not shown: some 18% with an inconclusive outcome. Rule as the data show it: active = normalized growth mostly below about 0.91 (no sharp cut-off); inconclusive = no clear call, values can overlap the other calls; inactive = mostly above about 0.92. Some of the results follow.

Test: chemical genetic growth profiling, strain panel (AID 1159580);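 also: tested at 20 µM; growth read once vehicle control cultures reached saturation at 30 °C; 1 = growth at the plate median or of vehicle wells; lower values mean less growth of the strain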
Details: S. cerevisiae deletion strains, growth OD

Measured: normalized growth

O=C(O)c1ccccc1O
inactive: locus YAL013W, strain DEP1, hits give low values 1.01 | locus YAL021C, strain ccr4, hits give low values 0.985 | locus YAL026C, strain drs2, hits give low values 0.984 | locus YAL030W, strain snc1, hits give low values 0.992 | locus YBL061C, strain skt5, hits give low values 0.979 | locus YBR009C, strain hhf1, hits give low values 0.996 | locus YBR021W, strain FUR4, hits give low values 0.994 | locus YBR023C, strain chs3, hits give low values 0.995 | locus YBR171W, strain sec66, hits give low values 0.996 | locus YBR229C, strain ROT2, hits give low values 1 | locus YBR231C, strain swc5, hits give low values 0.975 | locus YBR279W, strain paf1, hits give low values 0.979 | locus YCL011C, strain gbp2, hits give low values 0.983 | locus YCL016C, strain dcc1, hits give low values 1.01 | locus YCL029C, strain bik1, hits give low values 1.01 | locus YCL069W, strain vba3, hits give low values 0.994 | locus YCR088W, strain abp1, hits give low values 0.981 | locus YDL005C, strain med2, hits give low values 0.973 | locus YDL035C, strain GPR1, hits give low values 1.01 | locus YDL040C, strain nat1, hits give low values 0.969 | locus YDL074C, strain BRE1, hits give low values 1.03 | locus YDL101C, strain DUN1, hits give low values 1.01 | locus YDL134C, strain PPH21, hits give low values 1.01 | locus YDL185W, strain tfp1, hits give low values 0.992 | locus YDL192W, strain arf1, hits give low values 1.01 | locus YDR001C, strain nth1, hits give low values 0.955 | locus YDR069C, strain doa4, hits give low values 0.975 | locus YDR101C, strain arx1, hits give low values 1.01 | locus YDR137W, strain rgp1, hits give low values 0.997 | locus YDR159W, strain sac3, hits give low values 0.976 | locus YDR162C, strain NBP2, hits give low values 1.01 | locus YDR195W, strain ref2 0.904 | locus YDR297W, strain sur2, hits give low values 0.984 | locus YDR318W, strain mcm21, hits give low values 1.03 | locus YDR334W, strain swr1, hits give low values 0.916 | locus YDR335W, strain msn5, hits give low values 0.959 | locus YDR388W, hits give low values 1.01 | locus YDR392W, strain spt3, hits give low values 1.02 | locus YDR502C, strain sam2, hits give low values 1.01 | locus YEL003W, strain gim4, hits give low values 0.973 | locus YEL037C, strain rad23, hits give low values 0.986 | locus YEL061C, strain CIN8 (second series), hits give low values 0.959 | locus YEL061C, strain CIN8, hits give low values 1 | locus YER015W, strain faa2, hits give low values 0.968 | locus YER016W, strain bim1, hits give low values 0.978 | locus YER110C, hits give low values 1.01 | locus YER111C, strain swi4, hits give low values 0.97 | locus YER155C, strain BEM2 (second series), hits give low values 0.967 | locus YER155C, strain BEM2, hits give low values 0.992 | locus YER167W, strain BCK2, hits give low values 1 | locus YFR010W, strain ubp6, hits give low values 0.978 | locus YGL078C, strain dbp3, hits give low values 0.998 | locus YGL086W, strain mad1, hits give low values 1 | locus YGL167C, strain pmr1, hits give low values 0.968 | locus YGL173C, strain kem1, hits give low values 0.995 | locus YGL227W, strain vid30, hits give low values 0.971 | locus YGL240W, strain doc1, hits give low values 0.983 | locus YGL248W, strain PDE1, hits give low values 1 | locus YGL253W, strain hxk2, hits give low values 0.973 | locus YGR078C, strain PAC10, hits give low values 1 | locus YGR135W, strain pre9, hits give low values 1.03 | locus YGR252W, strain gcn5, hits give low values 1.01 | locus YHR013C, strain ard1, hits give low values 1.01 | locus YHR027C, strain rpn1, hits give low values 0.984 | locus YHR030C, strain SLT2, hits give low values 1.01 | locus YHR079C, strain IRE1 (second series), hits give low values 1.02 | locus YHR079C, strain IRE1, hits give low values 1.06 | locus YHR094C, strain hxt1, hits give low values 0.997 | locus YHR129C, strain ARP1, hits give low values 0.998 | locus YHR142W, strain chs7, hits give low values 0.997 | locus YHR200W, strain rpn10, hits give low values 1.01 | locus YIL066C, strain RNR3, hits give low values 1 | locus YIL073C, strain SPO22, hits give low values 1.05 | locus YIL125W, strain kgd1, hits give low values 0.994 | locus YIR030C, strain dcg1, hits give low values 1 | locus YJL092W, strain hpr5, hits give low values 0.996 | locus YJL095W, strain BCK1 (second series), hits give low values 0.978 | locus YJL095W, strain BCK1, hits give low values 1.01 and 0.995 | locus YJL115W, strain asf1, hits give low values 0.951 | locus YJL129C, strain trk1, hits give low values 0.956 | locus YJL134W, strain LCB3, hits give low values 1 | locus YJL154C, strain vps35, hits give low values 0.961 | locus YJL164C, strain tpk1, hits give low values 0.993 | locus YJL166W, strain qcr8, hits give low values 0.994 | locus YJL168C, strain set2, hits give low values 1.01 | locus YJL187C, strain SWE1 (second series), hits give low values 1 | locus YJR043C, strain POL32, hits give low values 0.979
